Some test systems named below: NCI-H23 lung; NCI-H226 lung; NCI-H322M lung; HOP-62 NSCLC; NCI-H460 lung; NCI-H522 lung; A549/ATCC NSCLC; 786-0 renal; COLO 205 colon; DU-145 prostate; K-562 leukemia; MALME-3M melanoma; MDA-MB-231 breast; RXF 393 renal; SF-268 CNS; SF-295 CNS; SF-539 CNS; M14 melanoma; HCT-15 colon; UACC-257 melanoma.
Assay in all cases: NCI-60 one-dose screen, 48 h (100 = growth as untreated, 0 = no growth, -100 = all killed)
Conditions in all cases: 10 µM

Compounds without any hit were thinned out: in the full panel of roughly 83,000, 20% have a hit.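 The test compound was applied at a single concentration to cells in 96-well plates for 48 hours, and percent growth was recorded.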 Values without a mark were called inactive. Active and inactive are the calls of the source. The calls were made as follows: active = growth percent below 10; inactive = the rest.

Consider `CC(C)=CCc1cc(O)cc2c1OC(C=C(C)C)C1=C2C(=O)C2=C(NCCS2(=O)=O)C1=O` (centres undefined), for which the growth was -48.7% (active) with NCI-H23 lung; -17.6% (active) in the experiment with NCI-H226 lung; -17.5% (active) in the experiment with NCI-H322M lung; -12.6% (active) with HOP-62 NSCLC; 3.29% (active) in the experiment on NCI-H460 lung; -20.6% (active) with NCI-H522 lung. Moreover, the growth is 2.33% (active) with A549/ATCC NSCLC; 22.9% in the experiment with 786-0 renal; -61.3% (active) in the experiment with COLO 205 colon; -95.3% (active) in the experiment with DU-145 prostate; 2.31% (active) in the experiment on K-562 leukemia; -92.9% (active) in the experiment with MALME-3M melanoma. Further, the growth in the experiment on MDA-MB-231 breast was -8.67% (active); in the experiment with RXF 393 renal, -2.85% (active); in the experiment on SF-268 CNS it was -1.83% (active); in the experiment with SF-295 CNS, 45.9%; in the experiment with SF-539 CNS it was -50.5% (active); in the experiment on M14 melanoma, -87.2% (active). In the experiment on HCT-15 colon, the growth is 28.4%.
Turning to `CC(C)=CCc1cc(O)cc2c1OC(C=C(C)C)C1=C2C(=O)C2=C(C1=O)S(=O)(=O)CCN2` (centres undefined), the growth was 28.6% with NCI-H23 lung; 59.8% in the experiment with NCI-H226 lung; 5.2% (active) in the experiment with NCI-H322M lung; 35% in the experiment on HOP-62 NSCLC; 31.4% in the experiment on NCI-H460 lung; 7.19% (active) in the experiment on NCI-H522 lung. For the same compound, the growth in the experiment on A549/ATCC NSCLC is 70.1%; in the experiment on 786-0 renal it was 80%; with COLO 205 colon it was 43.4%; with DU-145 prostate it was 56.4%; with K-562 leukemia, 5.77% (active); in the experiment on MALME-3M melanoma, -64.7% (active). Moreover, the growth with MDA-MB-231 breast was 17.5%; in the experiment with RXF 393 renal, 73.3%; in the experiment on SF-268 CNS, 2.3% (active); with SF-295 CNS, 85.5%; with SF-539 CNS, -19.2% (active); in the experiment on M14 melanoma it was 27.6%. The growth in the experiment with HCT-15 colon was 58%.
In the case of `COc1cc(Nc2ccnc(NCCNc3ccnc4cc(Cl)ccc34)n2)cc(OC)c1`, the growth was 38.2% in the experiment with NCI-H23 lung; 55.5% in the experiment with NCI-H226 lung; 46.5% with NCI-H322M lung; 79.2% in the experiment on HOP-62 NSCLC; 27.8% in the experiment on NCI-H460 lung; 17.7% with NCI-H522 lung. Also, the growth in the experiment with A549/ATCC NSCLC is 42.9%; in the experiment with 786-0 renal it was 35.4%; in the experiment with COLO 205 colon, 2.21% (active); with DU-145 prostate, 63.9%; in the experiment on K-562 leukemia, 2.17% (active); with MALME-3M melanoma it was -68.3% (active). Also, the growth in the experiment on MDA-MB-231 breast is 27.1%; in the experiment on RXF 393 renal, 46.2%; with SF-268 CNS, 50.5%; in the experiment on SF-295 CNS, 39.9%; in the experiment with SF-539 CNS, -65.9% (active); with HCT-15 colon, 28.8%.
As to `COc1cc(-c2nc(-c3nnc(-c4ccc(F)c(Cl)c4)o3)c3ccccn23)cc(OC)c1OC`, the growth in the experiment with NCI-H23 lung was 70.1%; in the experiment on NCI-H226 lung, 15.3%; in the experiment with NCI-H322M lung, 54.5%; with HOP-62 NSCLC, -65.6% (active); in the experiment on NCI-H460 lung, 7.43% (active); in the experiment with NCI-H522 lung it was 5.92% (active). The growth in the experiment on A549/ATCC NSCLC was 23.7%; with 786-0 renal it was 45.5%; in the experiment on COLO 205 colon, 43.7%; in the experiment with DU-145 prostate it was 41%; in the experiment on K-562 leukemia it was 52.6%; in the experiment with MALME-3M melanoma it was 13.4%. In addition, the growth in the experiment with MDA-MB-231 breast was 57.3%; in the experiment on RXF 393 renal, 40.4%; in the experiment on SF-295 CNS, 37.3%; with SF-539 CNS it was 37%; with UACC-257 melanoma it was 40.3%; with HCT-15 colon it was 55.4%.
Regarding `CCCCN(CCCC)c1cc(C(=O)CCCCCN)c2ccccc2n1`, the growth is 94.5% in the experiment with NCI-H23 lung; 93% in the experiment on NCI-H226 lung; -30.8% (active) with NCI-H322M lung; 110% with HOP-62 NSCLC; 31.8% in the experiment on NCI-H460 lung; 76.9% in the experiment on NCI-H522 lung. Moreover, the growth with A549/ATCC NSCLC was -31.8% (active); with 786-0 renal it was 38.8%; in the experiment with COLO 205 colon it was 17.4%; in the experiment on DU-145 prostate, -81.1% (active); with K-562 leukemia, -67.9% (active); with MALME-3M melanoma, -74.4% (active). Further, the growth is 78.3% in the experiment on MDA-MB-231 breast; 82.5% in the experiment with RXF 393 renal; -58% (active) in the experiment on SF-268 CNS; -62.3% (active) in the experiment with SF-295 CNS; 83.6% with SF-539 CNS; 14.4% with M14 melanoma. Further, the growth in the experiment on HCT-15 colon was 60.1%.
Consider `Cc1cc(N(CCCNc2ccnc3cc(Cl)ccc23)Cc2ccc3c(c2)OCO3)nc(N2CCCCC2)n1`, for which the growth was 6.38% (active) in the experiment with NCI-H23 lung; 38.1% in the experiment on NCI-H226 lung; -5.02% (active) in the experiment with NCI-H322M lung; -45.1% (active) in the experiment on HOP-62 NSCLC; -30.8% (active) in the experiment on NCI-H460 lung; -43.9% (active) with NCI-H522 lung. The growth was -32.8% (active) with A549/ATCC NSCLC; -91.5% (active) in the experiment on 786-0 renal; -78.7% (active) in the experiment with COLO 205 colon; 11.1% in the experiment on DU-145 prostate; -45.5% (active) in the experiment on K-562 leukemia; -81.6% (active) with MALME-3M melanoma. Moreover, the growth with MDA-MB-231 breast is -47.2% (active); with RXF 393 renal, -74.5% (active); in the experiment on SF-268 CNS, 3.28% (active); in the experiment with SF-295 CNS, -67.6% (active); in the experiment with SF-539 CNS, -87.7% (active); in the experiment with M14 melanoma, -86% (active). In addition, the growth with HCT-15 colon is -78.3% (active).
On to `NC(=O)CC1(c2ccccc2)CCCCC1`, for which the growth in the experiment with NCI-H23 lung is 103%; with NCI-H226 lung, 110%; with NCI-H322M lung, 90.9%; in the experiment on HOP-62 NSCLC it was 102%; in the experiment with NCI-H460 lung, 104%; in the experiment on NCI-H522 lung, 96%. In addition, the growth with A549/ATCC NSCLC is 116%; in the experiment with 786-0 renal, 97.1%; in the experiment with COLO 205 colon it was 103%; in the experiment on DU-145 prostate it was 107%; in the experiment with K-562 leukemia it was 92.3%; with MALME-3M melanoma, 93.8%. Further, the growth in the experiment with MDA-MB-231 breast was 105%; in the experiment with RXF 393 renal, 114%; with SF-268 CNS it was 98.5%; with SF-295 CNS, 103%; in the experiment on SF-539 CNS, 104%; with M14 melanoma, 96%. Also, the growth in the experiment with HCT-15 colon is 101%.
As to `Cc1cc(Cl)nc(N(CCCNc2ccnc3cc(Cl)ccc23)Cc2cccs2)n1`, the growth is -12.9% (active) in the experiment with NCI-H23 lung; 41.1% in the experiment with NCI-H226 lung; 29.7% with NCI-H322M lung; 23.1% in the experiment on HOP-62 NSCLC; 7.09% (active) in the experiment with NCI-H460 lung; -0.273% (active) in the experiment on NCI-H522 lung. Besides, the growth with A549/ATCC NSCLC is 18.1%; in the experiment with 786-0 renal, 17.4%; with COLO 205 colon, -73.3% (active); in the experiment with DU-145 prostate, 30.7%; in the experiment with K-562 leukemia, -11.7% (active); with MALME-3M melanoma it was -30% (active). The growth was 17.2% in the experiment on MDA-MB-231 breast; 0.398% (active) with RXF 393 renal; 38.6% in the experiment on SF-268 CNS; 13.1% in the experiment on SF-295 CNS; 3.33% (active) in the experiment on SF-539 CNS; -7.28% (active) in the experiment on M14 melanoma. For the same compound, in the experiment with HCT-15 colon, the growth was 8.59% (active).
On to `Fc1ccc(-c2nnc(-c3c(-c4ccc(F)cc4)nc4ccccn34)o2)cc1`, for which the growth in the experiment on NCI-H23 lung was 69%; in the experiment on NCI-H226 lung, 84.2%; in the experiment on NCI-H322M lung it was 105%; with HOP-62 NSCLC, 78.5%; in the experiment with NCI-H460 lung it was 70%; in the experiment on NCI-H522 lung it was 25.9%. Besides, the growth was 72.4% in the experiment with A549/ATCC NSCLC; 88.2% in the experiment with 786-0 renal; 79.5% in the experiment on COLO 205 colon; 92.1% with DU-145 prostate; 87.2% with K-562 leukemia; 120% in the experiment on MALME-3M melanoma. In addition, the growth with MDA-MB-231 breast is 78.9%; in the experiment on RXF 393 renal it was 85.9%; in the experiment with SF-295 CNS, 88.7%; in the experiment on SF-539 CNS it was -10.1% (active); with UACC-257 melanoma it was 85.1%; in the experiment with M14 melanoma it was 116%. Further, in the experiment on HCT-15 colon, the growth is 98.5%.

Values taken from PubChem BioAssay (NCI).
